Compound activity from PubChem BioAssay.
DT40 TDP1 CPT: DT40-hTDP1 cell growth loss with CPT; chicken DT40 Tdp1-/-;hTDP1 cells + 20 nM CPT, ATP luminescence, 48 h; Potency, µM (top dose mostly 46.2 µM), without a hit: at the highest dose activity change, negative = growth inhibition, hits mostly inhibitors; actives 12% (n = 420,000); AID 686979; further: potency means the concentration at half of the fitted maximal effect; nearly all actives have a fitted effect of over 55% in size
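Cell growth measured by CellTiter-Glo luminescence after a minimum 48 h, 37 C compound exposure with 20 nM CPT in Tdp1-knockout DT40 cells stably expressing hTDP1, seeded 400/well; qHTS titration format.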
IL1B secr inh: inhibitors of inflammasome signaling (IL-1 beta secretion); THP-1 LPS/ATP IL-1B secretion, AlphaLISA, 16 h; stronger effect = lower value; activity change, % at 57.5 µM; actives 4.7% (n = 360,000); AID 743279; in the data active means activity change below about -50%; inconclusive means mostly about -30% to -49%
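Secreted IL-1B measured by AlphaLISA bead assay after 16 h compound exposure of THP-1 cells; compounds (final up to 57.5 uM) added 1 h before LPS (250 ng/mL) and ATP (1.25 mM) stimulation; lower signal means less secretion.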
TDP1 cell noCPT: qHTS for Inhibitors of human tyrosyl-DNA phosphodiesterase 1 (TDP1): qHTS in cells in absence of CPT | actives 15% (n = 420,000) | DT40 Tdp1-/- hTDP1 cells, no CPT, ATP luminescence, 48 h | Potency, µM (doses to about 46.2 µM), for inactives: at the top dose activity change, negative = growth inhibition, most hits filed as inhibitors; further: potency means the concentration at half of the fitted maximal effect; nearly all actives have a fitted effect of over 55% in size
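DT40 Tdp1-/-;hTDP1 cells, no CPT (DMSO vehicle only), 400 cells/well; compounds pin-transferred; ≥48 hr, 37 °C; CellTiter-Glo 30 min RT dark, luminescence read.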
HT1080 IDH1KD tx: toxicity to HT-1080 IDH1 knockdown cells (counter line) | actives 2% (n = 360,000) | Potency, µM (highest dose often 46.1 µM), for the others: at the highest dose activity, negative = toxicity, hits mostly cytotoxic | HT-1080 IDH1 knockdown viability, ATP luminescence, 48 h;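 further: potency means the concentration at half of the fitted maximal effect; 0% = DMSO wells and -100% = cell-free medium wells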
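Viability of IDH1-knockdown HT-1080 fibrosarcoma cells was assessed by CellTiter-Glo after 48 h at 37 °C with titrated compound; concentration-effect curves were classified by fit quality and response size.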
HT1080NT lethal: kills 2HG-producing HT-1080-NT fibrosarcoma cells | HT-1080-NT fibrosarcoma viability, CellTiter-Glo ATP luminescence, 48 h | Potency, µM (top dose mostly 46.1 µM), for the others: at the top dose activity, negative = less viability, hits mostly cytotoxic | actives 1.6% (n = 360,000) | AID 686970;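 further: NT is the 2HG producing partner of a matched IDH1 knockdown line; potency means the concentration at half of the fitted maximal effect; 0% = DMSO-treated cells and -100% = media-only wells without cells; nearly all actives have a fitted effect of over 55% in size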
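750 cells/well, RPMI + 5% FBS; 2 h settle, compound pin-transfer, 48 h at 37 degrees C. CellTiter-Glo 10 min RT, luminescence. Normalized to DMSO and media-only wells.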
The depositor's hits bear a star; ? = inconclusive; · = not tested or not shown; ! = not confirmed by another sample; [ ] = remark or other dose. An excerpt weighted towards active compounds, which were near 19% of everything screened. Unless noted, the call rests on the fitted dose curve; in most records, active means well fitted curve in the direction sought with a large enough effect; inconclusive means small, poorly fitted or top-dose-only effect, or another doubt; inactive means no such curve, though single readings can be large; an effect the other way counts as inactive or inconclusive. Unless noted, on the % scale 0 is the no-effect control and ±100 the full control effect.

SMILES | DT40 TDP1 CPT | IL1B secr inh | TDP1 cell noCPT | HT1080 IDH1KD tx | HT1080NT lethal
O=c1[nH]c2ccc(NCc3ccc(-c4cccc(Cl)c4)o3)cc2[nH]1 | 29.1µM* | · | 18.4µM* | · | ·
CCCCCCCN1C(Nc2ccccc2)=NC[C@@H]1Cc1ccccc1 | ? | -15.7 | 18.4µM* | ? | ?
CN1C(=O)/C(=C\c2ccccc2OCc2ccccc2)SC1=S | -4.0% | 26.1 | -5.8% | -0.3% | 0.4%
COc1ccccc1NC(=O)NC1CCCCCCC1 | 3.4% | ? | -4.1% | 2.7% | 4.8%
Cc1nn(Cc2c(F)c(F)c(F)c(F)c2F)c(C)c1NC(=O)c1ccnn1C | -3.1% | 7.0 | 17.6% | 12.5% | 12.9%
O=C(NCc1ccccc1Cl)C1CCC(CNS(=O)(=O)c2ccc(Cl)cc2)CC1 (configuration not stated) | -27.9% | · | -12.5% | · | ·
Cn1c(NCc2cccnc2)nc2c1c(=O)n(Cc1ccccc1F)c(=O)n2C | ? | 9.1 | ? | -7.8% | -4.7%
CCOC(=O)c1c(C)[nH]c(C(=O)COC(=O)[C@H](C)N2C(=O)C3CCCCC3C2=O)c1C (some centres not stated) | ? | 3.3 | 25.9µM* | -9.3% | -6.1%
O=C(COC(=O)c1ccc([N+](=O)[O-])o1)NCc1ccc2c(c1)OCO2 | -25.7% | 9.9 | 13.7% | 2.0% | 5.3%
Cc1nc(-c2coc3cc(C)c(N=O)c(O)c3/c2=N\N)cs1 | 4.8% | 10.6 | 2.3% | -3.7% | 1.5%
COc1ccccc1C=NN=C(N)C(N)=NN=Cc1ccccc1OC | ? | -3.8 | -87.0% | -3.7% | -6.0%
Nc1[nH]n(-c2ccccc2)c(=O)c1N=Nc1ccc2ncsc2c1 | ? | -13.7 | -59.9% | ? | ?
CC#CCN(Cc1ccco1)C(=O)c1ccc(OC2CCN(Cc3ccccn3)CC2)cc1 | ? | -5.8 | ? | -1.1% | -9.6%
Cc1cccn2cc(COc3ccc(-c4ccccc4)cc3)nc12 | -20.3% | -18.1 | 11.6µM* | 18.4µM* | ?
CCOc1ccc(CNS(=O)(=O)c2c(C(=O)N3CCC(C)CC3)c(C)n(C)c2C)cc1OC | 10.4% | · | -12.7% | · | ·
CCCCNC(=O)C1(C)CCCCN1Cc1ccc(-c2ccccc2)cc1 (configuration not stated) | 13µM* | 16.3 | 8.2µM* | ? | ?
COC(=O)CN(C)C(=O)c1cccc(OC2CCN(S(=O)(=O)N(C)C)CC2)c1 | -15.3% | 35.2 | -10.3% | -1.6% | -2.2%
COc1cccc(CSc2nc3ccccc3cc2C=O)c1 | 1.16µM* | 48.7 | 1.03µM* | 20.6µM* | 18.4µM*
O=C(/C=C/c1ccc([N+](=O)[O-])cc1)c1cccs1 | ? | -11.5 | ? | 9.9% | 2.5%
C#CCOCCOCCOCCNc1nc(N2CCN(C(=O)CCCCCCCCCCNC(=O)Cn3cc(CCCCCN)nn3)CC2)nc(N2CCN(C(=O)CCCCCCCCCCNC(=O)[C@@H](CCSC)n3cc(CCO)nn3)CC2)n1 | ? | -59.6* | ? | -14.6% | -12.0%
COc1ccccc1NC(=S)N(CCN1CCCCCC1)Cc1cccs1 | ? | -13.0 | 9.2µM* | -7.0% | -10.5%
OCCC#Cc1ccc(CN2CCN(CCc3ccccc3)C(CCO)C2)cc1 (configuration not stated) | 3.7% | 6.9 | -1.9% | -3.6% | 8.4%
C=C1C(=O)O[C@H]2[C@H]1CC/C(C)=C\CC[C@@]1(C)O[C@@H]21 | 2.37µM* | · | 2.66µM* | · | ·
O=C(N/N=C/c1cccc([N+](=O)[O-])c1)c1cc2c(ccc3ccccc32)o1 | -27.7% | -7.8 | ? | 11.7% | 25.6%
CSc1ncnc2c1ncn2CCCNCc1cccc2ccccc12 | -16.7% | 4.4 | ? | -12.3% | -12.2%
SMILES | DT40 TDP1 CPT | IL1B secr inh | TDP1 cell noCPT | HT1080 IDH1KD tx | HT1080NT lethal
COC(=O)c1ccc(/C=C2\SC(=S)N(CCCC(=O)NCCCN3CCOCC3)C2=O)cc1 | ? | -16.1 | 23.1µM* | ? | ?
CCC1(C)CC(CCNS(=O)(=O)c2ccc(C)cc2)(c2ccc(C)cc2)CCO1 (configuration not stated) | 18.4µM* | -9.0 | 29.1µM* | ? | ?
CCOc1cc(NS(=O)(=O)c2ccc(OC)cc2)c(OCC)cc1NC(=O)c1ccco1 | 20.6µM* | -8.2 | 23.1µM* | ? | ?
Cc1ccc(S(=O)(=O)N(C)CC(=O)NCCCn2nc(C)cc2C)cc1 | -33.0% | -14.9 | -6.4% | -7.2% | 4.4%
O=[N+]([O-])c1nn(-c2ccc3c(c2)OCCO3)n(O)c1=NCc1ccccc1Cl | -28.1% | -20.0 | ? | ? | 8.2%
c1cc2c(cc1Cn1cnnn1)OCO2 | -5.1% | -16.0 | 6.2% | 0.7% | 2.3%
CC(NC(=O)CSc1n[nH]c(-c2ccccc2Cl)n1)c1nc2ccccc2[nH]1 (configuration not stated) | -6.4% | · | -2.9% | · | ·
OCC1(Cc2ccccc2)CCN(Cc2cnc(-c3cccc4ccccc34)nc2)CC1 | ? | -57.3* | ? | -5.1% | -7.5%
Cc1ccc(Cn2ccnc2SCC(=O)NCc2ccccc2)cc1 | -13.2% | · | 2.5% | · | ·
O=C(c1cccc([N+](=O)[O-])c1)N1CCN(S(=O)(=O)/C=C/c2ccccc2)CC1 | 16.4% | -22.0 | -22.3% | 1.2% | -0.5%
COc1ccc(NS(=O)(=O)c2cccc(C(=O)N/N=C/c3ccccc3OC)c2)cc1 | -26.6% | 13.0 | ? | 7.6% | -4.5%
Cc1cccc(N2CCN(C(C(=O)NCc3ccccc3)c3ccco3)CC2)c1C (configuration not stated) | ? | -15.7 | ? | ? | ?
O=[N+]([O-])c1ccc(Sc2ccccn2)nc1 | -0.8% | 9.5 | 12.0% | -15.9% | 5.5%
Clc1cccc(Cl)c1/C=C/c1nc2ccccc2[nH]1 | ? | -25.8 | 16.4µM* | ? | ?
CCN(CC)c1ccc(/C=C/C(=O)c2ccc(Br)cc2)cc1 | 16.4µM* | -64.6* | ? | -13.2% | -2.7%
COc1ccc(NC(=O)c2oc3ccccc3c2NC(=O)c2cc(OC)c(OC)c(OC)c2)cc1 | 20.6µM* | · | 11.6µM* | · | ·
C=CCNC(=S)N1CCN(c2cc3c(cc2F)c(=O)c(C(=O)O)cn3CC)CC1 | ? | ? | ? | 0.6% | 14.5%
COc1ccc(Cl)cc1S(=O)(=O)N(C)CC(=O)NCCCn1ccnc1 | 3.0% | 22.3 | 6.9% | 2.1% | 4.4%
Cc1cccc(N2CCN(C(=O)c3ccccc3OCc3c(C)noc3C)CC2)c1C | 18.4µM* | ? | 16.4µM* | -0.2% | 5.0%
CCOc1ccc(S(=O)(=O)N2CCN(C(=O)c3ccc(-n4cncn4)c([N+](=O)[O-])c3)CC2)cc1 | ? | -6.6 | ? | -0.8% | -0.7%
O=C(Nc1ccccc1)[C@@H]1CC=C[C@@H]2CCN(Cc3ccccc3)C(=O)[C@@H]21 | ? | -6.9 | 22.4µM*! | 14.6% | 0.1%
